{"source": "PubChem BioAssay (NCATS)", "note": "Inconclusive results are not listed. Calls of active or inactive are those of the source. The call rests on the fitted dose curve; in most records, active means well fitted curve in the direction sought with a large enough effect; inconclusive means small, poorly fitted or top-dose-only effect, or another doubt; inactive means no such curve, though single readings can be large or run the other way."}
{"target": "Glucagon-like peptide 1 receptor (Homo sapiens) (UniProt P43220)", "sequence (P43220 whole entry, looked up)": "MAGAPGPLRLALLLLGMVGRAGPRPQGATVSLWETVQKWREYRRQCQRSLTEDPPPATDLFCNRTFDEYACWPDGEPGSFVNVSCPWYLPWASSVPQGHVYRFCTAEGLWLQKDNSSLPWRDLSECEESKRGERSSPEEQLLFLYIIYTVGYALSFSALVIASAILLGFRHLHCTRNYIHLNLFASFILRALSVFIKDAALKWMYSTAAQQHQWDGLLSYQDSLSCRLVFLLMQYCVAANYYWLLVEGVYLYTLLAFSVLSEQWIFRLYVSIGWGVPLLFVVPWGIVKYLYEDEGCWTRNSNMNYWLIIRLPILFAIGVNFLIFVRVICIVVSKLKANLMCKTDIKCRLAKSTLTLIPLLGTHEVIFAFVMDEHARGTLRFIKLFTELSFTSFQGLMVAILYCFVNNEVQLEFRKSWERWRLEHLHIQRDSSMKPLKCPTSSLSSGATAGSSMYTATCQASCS", "assay": "qHTS of GLP-1 Receptor Agonists: LOPAC Validation (AID 624148);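 further: luminescence from a luciferase reporter switched on by cAMP; higher luminescence signal means agonism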", "conditions": "GLP-1R agonist cell assay; series mostly up to 46.1 µM", "description": "The overall goal of this project was to develop a novel assay for discovering small molecule ligands for class B1 G protein-coupled receptors (GPCRs). Very few agonists (or inverse agonists) with generally weak activity for this entire group of physiologically important receptors are known to date. To establish proof-of-principle that this critical bottleneck can be overcome with a suitable screening approach, our studies focused on the class B1 receptor for glucagon-like peptide-1 (GLP-1R), a potential therapeutic target for diabetes and neurodegenerative disease.\nThe assay was developed in a \"mix and measure\" format using a cell-based functional readout. Toward this goal, stably transfected HEK293 cell clones were established that co-express (i) a cAMP-responsive luciferase reporter gene, and (ii) GLP-1Rs that upon ligand interaction either stimulate (agonists) or inhibit (inverse agonists) luciferase activity. In different cell lines to be used for screening, expressed GLP-1Rs are specifically optimized for high sensitivity detection of either weak agonists (hypersensitive receptor) or inverse agonists (constitutively active receptor mutant). In addition, control cell lines were developed that express either the cAMP-responsive reporter gene without recombinant GLP-1Rs (enabling initial exclusion of GLP-1R independent effects of candidate probes), or the reporter gene together with wild type GLP-1Rs (for confirmation of probe activity at this receptor), or the reporter gene in combination with the constitutively active orphan receptor GPR119 (enabling initial exclusion of GLP-1R independent inhibitory effects of candidate inverse agonists).\nTo that end, this assay was optimized for 1536-well format and screened against the MLSMR.\nNIH Molecular Libraries Probe Production Network [MLPCN]\nNIH Chemical Genomics Center [NCGC]\nPI Name: Martin Beinborn, Tufts Medical Center\nIn a white solid 1536-well plate, 6 uL of cells are dispensed in DMEM without phenol red, 10% Nu serum, and 1% pen-strep medium. The plates are then incubated for 12 hours at 37 deg C at 5% CO2 before 23 nL of compounds are added. After a 4-6 hr incubation at37 deg C and 5% CO2, 3 uL of detection reagent are added and after a 12 min incubation at RT, a luminescent read is obtained on the ViewLux."}
{"smiles": "NCCNC(=O)c1ncsc1-c1cccc(F)c1", "outcome": "inactive"}
{"smiles": "N=C(N)SCCc1ccc(CCSC(=N)N)cc1", "outcome": "inactive"}
{"smiles": "NCCSSCCN", "outcome": "inactive"}
{"smiles": "Nc1nc(Cl)nc2c1ncn2[C@@H]1O[C@H](COP(=O)(O)OP(=O)(O)OP(=O)(O)O)[C@@H](O)[C@H]1O", "outcome": "inactive"}
{"smiles": "CN(C)CCCO[C@@H]1[C@H]2OC(C)(C)O[C@H]2O[C@@H]1[C@H](O)CO", "outcome": "inactive"}
{"smiles": "C[N+]1(C)C2CC(OC(=O)[C@H](CO)c3ccccc3)CC1C1OC12", "note": "(stereo not given in full)", "outcome": "inactive"}
{"smiles": "COc1ccc(/C=C/C(=O)Nc2ccccc2C(=O)O)cc1OC", "outcome": "inactive"}
{"smiles": "CN1[C@@H](CC(=O)c2ccccc2)CCC[C@H]1C[C@H](O)c1ccccc1", "outcome": "inactive"}
{"smiles": "C[C@@H](CN1CCC(Cc2ccccc2)CC1)[C@@H](O)c1ccc(O)cc1", "outcome": "inactive"}
{"smiles": "O=C(Nc1ccccc1)c1cc([N+](=O)[O-])ccc1Cl", "outcome": "inactive"}
{"smiles": "c1ccc(-c2ccccn2)nc1", "outcome": "inactive"}
{"smiles": "NC(=O)C1=CN(C2OC(COP(=O)(O)OP(=O)(O)OC[C@H]3O[C@@H](n4cnc5c(N)ncnc54)[C@H](OP(=O)(O)O)[C@@H]3O)C(O)C2O)C=CC1", "note": "(stereo not given in full)", "outcome": "inactive"}
{"smiles": "O=C1C(SCCO)=C(SCCO)C(=O)c2ccccc21", "outcome": "inactive"}
{"smiles": "NCCCS(=O)(=O)O", "outcome": "inactive"}
{"smiles": "CN=c1nc(-c2ccccc2)n(-c2ccccc2)s1", "outcome": "inactive"}
{"smiles": "CCCN(CC1CC1)c1nc(C)nc(Nc2c(Cl)cc(Cl)cc2Cl)c1Cl", "outcome": "inactive"}
{"smiles": "C#CCN1C(C)=C(C(=O)OC)C(c2cccc([N+](=O)[O-])c2)C(C(=O)OCC)=C1C", "note": "(stereo not given)", "outcome": "inactive"}
{"smiles": "CCCCCCCCCCCCCCCC(=O)OC(CC(=O)O)C[N+](C)(C)C", "note": "(stereo not given)", "outcome": "inactive"}
{"smiles": "Cn1cc(C2=C(c3ccc(Cl)cc3Cl)C(=O)NC2=O)c2ccccc21", "outcome": "inactive"}
{"smiles": "O=C(O)CC1CC(c2ccccc2)=NO1", "note": "(stereo not given)", "outcome": "inactive"}
{"smiles": "Oc1cc2c(cc1O)CN(C(=S)NCCc1ccc(Cl)cc1)CCC2", "outcome": "inactive"}
{"smiles": "COc1ccccc1N1CCN(CCN(C(=O)c2ccc(I)cc2)c2ccccn2)CC1", "outcome": "inactive"}
{"smiles": "O=C(O)c1cc([N+](=O)[O-])ccc1NCCCc1ccccc1", "outcome": "inactive"}
{"smiles": "O=[N+]([O-])c1ccc(CSc2ncnc3c2ncn3[C@@H]2O[C@H](CO)[C@@H](O)[C@H]2O)cc1", "outcome": "inactive"}
{"smiles": "COc1ccc(NC(=O)/C=C/c2ccc(Cl)cc2)cc1", "outcome": "inactive"}
{"smiles": "COc1ccccc1CNCCCCCCNCCCCCCCCNCCCCCCNCc1ccccc1OC", "outcome": "inactive"}
{"smiles": "CN(C)CCC(c1ccc(Cl)cc1)c1ccccn1", "note": "(stereo not given)", "outcome": "inactive"}
{"smiles": "N#C/C(=C\\c1c[nH]c2ccccc12)C(=O)c1ccc(O)c(O)c1", "outcome": "inactive"}
{"smiles": "CCCCCCCC/C=C\\CCCCCCCC(=O)NCCO", "outcome": "inactive"}
{"smiles": "Ic1ccc(N2CCN(Cc3c[nH]c4ncccc34)CC2)cc1", "outcome": "inactive"}
{"smiles": "CCCCC/C=C\\CC(O)/C=C/c1cccc(CC(O)CCCCO)n1", "note": "(stereo not given)", "outcome": "inactive"}
{"smiles": "Nc1ncnc2c1ncn2[C@@H]1O[C@H](COP(=O)(O)CP(=O)(O)OP(=O)(O)O)[C@@H](O)[C@H]1O", "outcome": "inactive"}
{"smiles": "O=C(O)[C@@H]1C[C@@H](C(=O)O)N1", "outcome": "inactive"}
{"smiles": "Fc1ccc(C(OCCCc2cnc[nH]2)c2ccc(F)cc2)cc1", "outcome": "inactive"}
{"smiles": "CNCC[C@H](Oc1ccc(C(F)(F)F)cc1)c1ccccc1", "outcome": "inactive"}
{"smiles": "NC(=S)NCCC[C@H](N)C(=O)O", "outcome": "inactive"}
{"smiles": "Clc1ccc(N2CCN(Cc3c[nH]c4ncccc34)CC2)cc1", "outcome": "inactive"}
{"smiles": "Oc1ccccc1O", "outcome": "inactive"}
{"smiles": "C[N+](C)(CCCCCC[N+](C)(C)CCCN1C(=O)c2cccc3cccc(c23)C1=O)CCCN1C(=O)c2cccc3cccc(c23)C1=O", "outcome": "inactive"}
{"smiles": "O=c1[nH]c2cc([N+](=O)[O-])c([N+](=O)[O-])cc2[nH]c1=O", "outcome": "inactive"}
